Where a chain is given by its changes, count along the chain named.
What was measured:
Test in all cases: PBM; 200 nM protein, PBS
Conditions in all cases: dsDNA, one strand shown
NKX2-5 [1] = target: NKX2-5 (Homo sapiens, UniProt P52952 125-210, R139K)
PAX4 [2] = target: T1, PAX4 (Homo sapiens, UniProt O43316 9-242, R200K)
T1 sequence: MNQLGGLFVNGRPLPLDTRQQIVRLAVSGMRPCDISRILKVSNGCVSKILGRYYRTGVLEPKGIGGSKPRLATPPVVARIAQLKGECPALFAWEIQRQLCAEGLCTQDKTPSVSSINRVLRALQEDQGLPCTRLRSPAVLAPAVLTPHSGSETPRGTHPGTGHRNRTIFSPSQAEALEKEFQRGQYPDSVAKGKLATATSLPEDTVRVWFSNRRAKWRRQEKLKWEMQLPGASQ

PAX4 [3] = target: T2, PAX4 (Homo sapiens, UniProt O43316 9-242)
T2 sequence: T1 sequence with K192R

NKX2-6 [4] = target: T3, NKX2-6 (Homo sapiens, UniProt A6NCS4 118-204, R150C)
T3 sequence: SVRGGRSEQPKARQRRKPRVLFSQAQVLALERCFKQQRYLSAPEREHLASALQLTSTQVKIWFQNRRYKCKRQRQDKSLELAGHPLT

HOXD13 [5] = target: HOXD13 (Homo sapiens, UniProt P35453 263-343, T313R)
PAX4 [6] = target: T4, PAX4 (Homo sapiens, UniProt O43316 9-242, R200Q)
T4 sequence: T1 sequence with K192Q

HOXD13 [7] = target: HOXD13 (Homo sapiens, UniProt P35453 263-343)
PAX4 [8] = target: T5, PAX4 (Homo sapiens, UniProt O43316 9-242, F177V)
T5 sequence: T1 sequence with F169V, K192R

PAX4 [9] = target: T6, PAX4 (Homo sapiens, UniProt O43316 9-242, F177Y)
T6 sequence: T1 sequence with F169Y, K192R

HOXD13 [10] = target: HOXD13 (Homo sapiens, UniProt P35453 263-343, T313A)
PAX4 [11] = target: T7, PAX4 (Homo sapiens, UniProt O43316 9-242, R227W)
T7 sequence: T1 sequence with K192R, R219W

NKX2-5 [12] = target: NKX2-5 (Homo sapiens, UniProt P52952 125-210)
HOXC10 [13] = target: HOXC10 (Homo sapiens, UniProt Q9NYD6 254-340)
HOXC10 [14] = target: HOXC10 (Homo sapiens, UniProt Q9NYD6 254-340, K271E)
NKX2-6 [15] = target: T8, NKX2-6 (Homo sapiens, UniProt A6NCS4 118-204)
T8 sequence: T3 sequence with C33R

NKX2-6 [16] = target: T9, NKX2-6 (Homo sapiens, UniProt A6NCS4 118-204, F151L)
T9 sequence: T3 sequence with C33R, F34L

HOXA4 [17] = target: HOXA4 (Homo sapiens, UniProt Q00056 201-287, W262R)
HOXA4 [18] = target: HOXA4 (Homo sapiens, UniProt Q00056 201-287, R217L)
ALX1 [19] = target: ALX1 (Homo sapiens, UniProt Q15699 118-204, L144V)
ALX1 [20] = target: ALX1 (Homo sapiens, UniProt Q15699 118-204, L144R)
HOXA4 [21] = target: HOXA4 (Homo sapiens, UniProt Q00056 201-287)
ALX1 [22] = target: ALX1 (Homo sapiens, UniProt Q15699 118-204)
HOXA4 [23] = target: HOXA4 (Homo sapiens, UniProt Q00056 201-287, W262F)
Sequence of HOXA4 (Homo sapiens, UniProt Q00056 201-287, W262F) (Q00056 201-287 W262F): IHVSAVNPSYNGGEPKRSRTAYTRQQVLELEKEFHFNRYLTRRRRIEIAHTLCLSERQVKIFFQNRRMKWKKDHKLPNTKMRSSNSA

Sequence of NKX2-5 (Homo sapiens, UniProt P52952 125-210) (P52952 125-210): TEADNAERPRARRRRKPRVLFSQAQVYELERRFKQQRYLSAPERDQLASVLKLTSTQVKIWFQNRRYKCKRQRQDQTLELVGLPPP
Sequence of NKX2-5 (Homo sapiens, UniProt P52952 125-210, R139K) (P52952 125-210 R139K): as the sequence (P52952 125-210) above, with R15K counted along it
Sequence of HOXD13 (Homo sapiens, UniProt P35453 263-343, T313A) (P35453 263-343 T313A): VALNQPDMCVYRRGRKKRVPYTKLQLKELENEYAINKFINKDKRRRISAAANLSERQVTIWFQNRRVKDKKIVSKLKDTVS
Sequence of HOXD13 (Homo sapiens, UniProt P35453 263-343) (P35453 263-343): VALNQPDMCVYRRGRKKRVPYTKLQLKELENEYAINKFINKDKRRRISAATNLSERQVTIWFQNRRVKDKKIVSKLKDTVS
Sequence of HOXD13 (Homo sapiens, UniProt P35453 263-343, T313R) (P35453 263-343 T313R): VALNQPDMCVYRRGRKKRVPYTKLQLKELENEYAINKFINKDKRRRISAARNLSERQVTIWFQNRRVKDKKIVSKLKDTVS
Sequence of HOXA4 (Homo sapiens, UniProt Q00056 201-287) (Q00056 201-287): as the sequence (Q00056 201-287 W262F) above, with F62W counted along it
Sequence of HOXA4 (Homo sapiens, UniProt Q00056 201-287, W262R) (Q00056 201-287 W262R): as the sequence (Q00056 201-287 W262F) above, with F62R counted along it
Sequence of ALX1 (Homo sapiens, UniProt Q15699 118-204) (Q15699 118-204): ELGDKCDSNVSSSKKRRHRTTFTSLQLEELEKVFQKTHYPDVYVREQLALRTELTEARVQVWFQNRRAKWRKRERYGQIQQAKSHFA
Sequence of HOXC10 (Homo sapiens, UniProt Q9NYD6 254-340, K271E) (Q9NYD6 254-340 K271E): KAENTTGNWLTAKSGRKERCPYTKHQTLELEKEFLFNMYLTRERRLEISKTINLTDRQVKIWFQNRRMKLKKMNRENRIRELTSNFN
Sequence of HOXC10 (Homo sapiens, UniProt Q9NYD6 254-340) (Q9NYD6 254-340): as the sequence (Q9NYD6 254-340 K271E) above, with E18K counted along it
Sequence of ALX1 (Homo sapiens, UniProt Q15699 118-204, L144V) (Q15699 118-204 L144V): as the sequence (Q15699 118-204) above, with L27V counted along it
Sequence of ALX1 (Homo sapiens, UniProt Q15699 118-204, L144R) (Q15699 118-204 L144R): as the sequence (Q15699 118-204) above, with L27R counted along it
Sequence of HOXA4 (Homo sapiens, UniProt Q00056 201-287, R217L) (Q00056 201-287 R217L): as the sequence (Q00056 201-287 W262F) above, with R17L, F62W counted along it

Q: Which binding signal (NKX2-5 [1]) does the source give for CGGTGGGC here?
A: 9.02 upbm affinity estimate (log intensity, higher = more binding, comparable within an allelic series)

Q: What about the binding signal (PAX4 [2]) of the same sequence?
A: 9.41 upbm affinity estimate (log intensity, higher = more binding, comparable within an allelic series)

Q: And the binding signal (PAX4 [3])?
A: 9.5 upbm affinity estimate (log intensity, higher = more binding, comparable within an allelic series)

Q: And the binding signal (NKX2-6 [4])?
A: 9.22 upbm affinity estimate (log intensity, higher = more binding, comparable within an allelic series)

Q: What about the binding signal (HOXD13 [5]) of the same sequence?
A: 9.46 upbm affinity estimate (log intensity, higher = more binding, comparable within an allelic series)

Q: And the binding signal (PAX4 [6])?
A: 9.39 upbm affinity estimate (log intensity, higher = more binding, comparable within an allelic series)

Q: And the binding signal (HOXD13 [7])?
A: 9.53 upbm affinity estimate (log intensity, higher = more binding, comparable within an allelic series)

Q: What about the binding signal (PAX4 [8]) of the same sequence?
A: 9.14 upbm affinity estimate (log intensity, higher = more binding, comparable within an allelic series)

Q: And the binding signal (PAX4 [9])?
A: 9.14 upbm affinity estimate (log intensity, higher = more binding, comparable within an allelic series)

Q: What about the binding signal (HOXD13 [10]) of the same sequence?
A: 9.44 upbm affinity estimate (log intensity, higher = more binding, comparable within an allelic series)

Q: And the binding signal (PAX4 [11])?
A: 9.26 upbm affinity estimate (log intensity, higher = more binding, comparable within an allelic series)

Q: And the binding signal (NKX2-5 [12])?
A: 9.07 upbm affinity estimate (log intensity, higher = more binding, comparable within an allelic series)

Q: How did the binding signal (NKX2-5 [1]) turn out when CCCCCCGG was run?
A: 8.2 upbm affinity estimate (log intensity, higher = more binding, comparable within an allelic series)

Q: What about the binding signal (HOXC10 [13]) of the same sequence?
A: 9.81 upbm affinity estimate (log intensity, higher = more binding, comparable within an allelic series)

Q: What about the binding signal (NKX2-6 [4]) of the same sequence?
A: 8.56 upbm affinity estimate (log intensity, higher = more binding, comparable within an allelic series)

Q: What about the binding signal (HOXD13 [5]) of the same sequence?
A: 8.85 upbm affinity estimate (log intensity, higher = more binding, comparable within an allelic series)

Q: And the binding signal (HOXD13 [7])?
A: 8.78 upbm affinity estimate (log intensity, higher = more binding, comparable within an allelic series)

Q: And the binding signal (HOXC10 [14])?
A: 9.82 upbm affinity estimate (log intensity, higher = more binding, comparable within an allelic series)

Q: What about the binding signal (HOXD13 [10]) of the same sequence?
A: 8.98 upbm affinity estimate (log intensity, higher = more binding, comparable within an allelic series)

Q: And the binding signal (NKX2-5 [12])?
A: 8.1 upbm affinity estimate (log intensity, higher = more binding, comparable within an allelic series)

Q: Which binding signal (NKX2-5 [1]) does the source give for ACGCCGGC here?
A: 8.53 upbm affinity estimate (log intensity, higher = more binding, comparable within an allelic series)

Q: What about the binding signal (PAX4 [2]) of the same sequence?
A: 9.13 upbm affinity estimate (log intensity, higher = more binding, comparable within an allelic series)

Q: And the binding signal (PAX4 [3])?
A: 9.3 upbm affinity estimate (log intensity, higher = more binding, comparable within an allelic series)

Q: And the binding signal (PAX4 [6])?
A: 9.23 upbm affinity estimate (log intensity, higher = more binding, comparable within an allelic series)

Q: What about the binding signal (PAX4 [8]) of the same sequence?
A: 9.3 upbm affinity estimate (log intensity, higher = more binding, comparable within an allelic series)

Q: And the binding signal (PAX4 [9])?
A: 9.27 upbm affinity estimate (log intensity, higher = more binding, comparable within an allelic series)

Q: And the binding signal (PAX4 [11])?
A: 9.27 upbm affinity estimate (log intensity, higher = more binding, comparable within an allelic series)

Q: What about the binding signal (NKX2-5 [12]) of the same sequence?
A: 8.56 upbm affinity estimate (log intensity, higher = more binding, comparable within an allelic series)

Q: AGTCCCGG was tested. Which binding signal (NKX2-5 [1]) did it give?
A: 8.88 upbm affinity estimate (log intensity, higher = more binding, comparable within an allelic series)

Q: And the binding signal (PAX4 [2])?
A: 9.42 upbm affinity estimate (log intensity, higher = more binding, comparable within an allelic series)

Q: And the binding signal (PAX4 [3])?
A: 9.48 upbm affinity estimate (log intensity, higher = more binding, comparable within an allelic series)

Q: What about the binding signal (NKX2-6 [15]) of the same sequence?
A: 9.31 upbm affinity estimate (log intensity, higher = more binding, comparable within an allelic series)

Q: What about the binding signal (PAX4 [6]) of the same sequence?
A: 9.44 upbm affinity estimate (log intensity, higher = more binding, comparable within an allelic series)

Q: And the binding signal (PAX4 [8])?
A: 9.3 upbm affinity estimate (log intensity, higher = more binding, comparable within an allelic series)

Q: And the binding signal (PAX4 [9])?
A: 9.36 upbm affinity estimate (log intensity, higher = more binding, comparable within an allelic series)

Q: And the binding signal (NKX2-6 [16])?
A: 9.26 upbm affinity estimate (log intensity, higher = more binding, comparable within an allelic series)

Q: What about the binding signal (PAX4 [11]) of the same sequence?
A: 9.43 upbm affinity estimate (log intensity, higher = more binding, comparable within an allelic series)

Q: What about the binding signal (NKX2-5 [12]) of the same sequence?
A: 8.88 upbm affinity estimate (log intensity, higher = more binding, comparable within an allelic series)

Q: CCCAACGG was tested. Which binding signal (NKX2-5 [1]) did it give?
A: 8.75 upbm affinity estimate (log intensity, higher = more binding, comparable within an allelic series)

Q: And the binding signal (HOXA4 [17])?
A: 9.93 upbm affinity estimate (log intensity, higher = more binding, comparable within an allelic series)

Q: And the binding signal (HOXA4 [18])?
A: 9.99 upbm affinity estimate (log intensity, higher = more binding, comparable within an allelic series)

Q: What about the binding signal (ALX1 [19]) of the same sequence?
A: 6.54 upbm affinity estimate (log intensity, higher = more binding, comparable within an allelic series)

Q: And the binding signal (ALX1 [20])?
A: 6.52 upbm affinity estimate (log intensity, higher = more binding, comparable within an allelic series)

Q: What about the binding signal (HOXA4 [21]) of the same sequence?
A: 9.83 upbm affinity estimate (log intensity, higher = more binding, comparable within an allelic series)

Q: And the binding signal (ALX1 [22])?
A: 6.46 upbm affinity estimate (log intensity, higher = more binding, comparable within an allelic series)

Q: What about the binding signal (HOXA4 [23]) of the same sequence?
A: 10 upbm affinity estimate (log intensity, higher = more binding, comparable within an allelic series)

Q: What about the binding signal (NKX2-5 [12]) of the same sequence?
A: 8.76 upbm affinity estimate (log intensity, higher = more binding, comparable within an allelic series)

Reference: PMC11006913
